For part of these data: Results with a measured potency or affinity are listed apart.
Columns and labels:
Design in all cases: scale not given: direction of the effect not stated beside the values
[1] = biological target: Protein translocase subunit SecA (Escherichia coli (strain K12)) (UniProt P10408); assay: Assay to Identify E. coli SecA ATPase Inhibitors; assay type: functional; details: 30 µM
[2] = biological target: T1, Ubiquitin-activating enzyme e1, putative (Leishmania donovani (strain BPK282A1)) (UniProt E9BSI1); assay: Leishmania donovani Ubiquitin Activating Enzyme (LdE1); assay type: functional; details: 30 µM
T1 sequence (whole entry): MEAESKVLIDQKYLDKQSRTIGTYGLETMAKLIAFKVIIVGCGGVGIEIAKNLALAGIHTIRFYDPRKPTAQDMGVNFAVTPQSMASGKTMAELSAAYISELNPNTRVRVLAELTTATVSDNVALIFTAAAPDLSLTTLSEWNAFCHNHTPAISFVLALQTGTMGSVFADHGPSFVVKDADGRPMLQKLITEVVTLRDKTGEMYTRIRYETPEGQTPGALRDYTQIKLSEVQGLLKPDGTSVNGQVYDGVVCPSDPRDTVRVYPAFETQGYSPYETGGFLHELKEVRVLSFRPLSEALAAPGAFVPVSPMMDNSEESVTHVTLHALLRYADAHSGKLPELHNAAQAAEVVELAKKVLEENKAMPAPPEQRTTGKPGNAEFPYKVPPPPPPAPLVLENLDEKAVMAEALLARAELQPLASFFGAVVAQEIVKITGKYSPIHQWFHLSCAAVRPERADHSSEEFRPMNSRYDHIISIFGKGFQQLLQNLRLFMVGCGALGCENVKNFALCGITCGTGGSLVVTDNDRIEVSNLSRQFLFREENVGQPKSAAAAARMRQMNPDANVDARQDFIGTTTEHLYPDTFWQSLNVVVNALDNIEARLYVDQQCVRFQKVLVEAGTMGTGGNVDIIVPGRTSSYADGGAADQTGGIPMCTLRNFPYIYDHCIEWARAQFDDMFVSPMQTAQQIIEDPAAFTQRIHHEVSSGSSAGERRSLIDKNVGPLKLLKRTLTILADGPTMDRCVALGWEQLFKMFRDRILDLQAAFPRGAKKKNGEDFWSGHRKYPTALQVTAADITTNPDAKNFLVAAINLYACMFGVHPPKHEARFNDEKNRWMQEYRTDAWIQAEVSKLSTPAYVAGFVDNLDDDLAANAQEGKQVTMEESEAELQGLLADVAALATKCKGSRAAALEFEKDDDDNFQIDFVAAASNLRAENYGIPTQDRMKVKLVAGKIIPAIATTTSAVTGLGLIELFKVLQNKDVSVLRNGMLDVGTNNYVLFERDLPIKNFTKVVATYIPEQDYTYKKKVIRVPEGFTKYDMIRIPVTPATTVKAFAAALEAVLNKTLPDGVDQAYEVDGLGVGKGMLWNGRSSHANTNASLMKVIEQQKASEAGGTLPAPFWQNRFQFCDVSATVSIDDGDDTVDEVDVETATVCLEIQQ

[3] = biological target: Sialic acid-binding Ig-like lectin 9 (Homo sapiens) (UniProt Q9Y336); assay: Hs-Siglec9 ALPHAscreen SOP 20170721; details: 10 µM
Chain of Sialic acid-binding Ig-like lectin 9 (Homo sapiens) (Q9Y336 whole entry): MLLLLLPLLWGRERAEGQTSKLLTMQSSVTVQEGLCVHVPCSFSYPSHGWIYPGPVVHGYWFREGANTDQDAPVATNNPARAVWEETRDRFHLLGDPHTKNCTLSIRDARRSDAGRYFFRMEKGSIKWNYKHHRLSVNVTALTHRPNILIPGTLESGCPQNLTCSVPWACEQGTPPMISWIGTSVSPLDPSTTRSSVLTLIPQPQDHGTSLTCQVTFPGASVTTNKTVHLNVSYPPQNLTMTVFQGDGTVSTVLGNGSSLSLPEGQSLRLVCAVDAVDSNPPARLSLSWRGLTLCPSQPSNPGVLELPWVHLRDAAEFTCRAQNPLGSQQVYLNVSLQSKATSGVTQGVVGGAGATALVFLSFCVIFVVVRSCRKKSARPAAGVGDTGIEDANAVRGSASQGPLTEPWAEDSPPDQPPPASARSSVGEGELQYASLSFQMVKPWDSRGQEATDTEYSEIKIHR

Trypanosoma cruzi = assay: Trypanosoma cruzi phosphomannomutase and mannose-1-phosphate guanylyltransferase assay; assay type: functional; details: 10 µM
[4] = biological target: T2, Arginase-2, mitochondrial (Homo sapiens) (UniProt P78540); assay: in vitro enzyme assay to detect the production of urea directly proportional to the activity of Arginase II; assay type: functional; details: 33.3 µM; further: in the data most compounds retested in dose-response had high values
T2 sequence (whole entry): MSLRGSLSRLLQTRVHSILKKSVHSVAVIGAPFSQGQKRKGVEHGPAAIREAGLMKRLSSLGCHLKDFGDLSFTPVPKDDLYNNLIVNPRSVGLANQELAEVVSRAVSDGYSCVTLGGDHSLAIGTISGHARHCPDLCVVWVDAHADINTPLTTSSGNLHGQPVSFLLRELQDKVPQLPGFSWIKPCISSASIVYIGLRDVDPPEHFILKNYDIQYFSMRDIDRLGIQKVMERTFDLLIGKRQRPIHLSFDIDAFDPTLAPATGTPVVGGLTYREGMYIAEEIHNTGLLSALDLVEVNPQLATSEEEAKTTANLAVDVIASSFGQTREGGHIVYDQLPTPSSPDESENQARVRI

[5] = biological target: T3, Proteasome subunit beta (Trypanosoma cruzi) (UniProt O96673); assay: Trypanosoma cruzi proteasome chymotrypsin-like activity (TcProtChymo) assay.; further: in the data most compounds retested in dose-response had high values; assay type: functional; details: 9.37 µM
T3 sequence (whole entry): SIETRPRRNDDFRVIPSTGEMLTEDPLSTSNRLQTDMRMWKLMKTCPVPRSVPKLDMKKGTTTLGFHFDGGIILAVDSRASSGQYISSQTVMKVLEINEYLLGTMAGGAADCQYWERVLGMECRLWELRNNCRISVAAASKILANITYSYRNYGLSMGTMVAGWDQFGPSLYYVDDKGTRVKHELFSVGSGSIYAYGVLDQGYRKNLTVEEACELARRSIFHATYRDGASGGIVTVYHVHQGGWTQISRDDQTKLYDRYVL

Homo sapiens = species: Homo sapiens; assay: To identify inhibition of the IFN signalling (Jak-Stat) pathway via expression of an eGFP reporter gene under the control of an IFN-stimulated response element (ISRE) containing MxA promoter.; assay type: functional; details: 30 µM
[6] = biological target: T4, Tyrosyl-tRNA synthetase, putative (Trypanosoma cruzi (strain CL Brener)) (UniProt Q4DSP6); assay: Trypanosoma cruzi tyrosyl tRNA synthetase (TcYRS) _High Tyrosine SOP; assay type: functional; details: 30 µM; further: in the data most compounds retested in dose-response had high values
T4 sequence (whole entry): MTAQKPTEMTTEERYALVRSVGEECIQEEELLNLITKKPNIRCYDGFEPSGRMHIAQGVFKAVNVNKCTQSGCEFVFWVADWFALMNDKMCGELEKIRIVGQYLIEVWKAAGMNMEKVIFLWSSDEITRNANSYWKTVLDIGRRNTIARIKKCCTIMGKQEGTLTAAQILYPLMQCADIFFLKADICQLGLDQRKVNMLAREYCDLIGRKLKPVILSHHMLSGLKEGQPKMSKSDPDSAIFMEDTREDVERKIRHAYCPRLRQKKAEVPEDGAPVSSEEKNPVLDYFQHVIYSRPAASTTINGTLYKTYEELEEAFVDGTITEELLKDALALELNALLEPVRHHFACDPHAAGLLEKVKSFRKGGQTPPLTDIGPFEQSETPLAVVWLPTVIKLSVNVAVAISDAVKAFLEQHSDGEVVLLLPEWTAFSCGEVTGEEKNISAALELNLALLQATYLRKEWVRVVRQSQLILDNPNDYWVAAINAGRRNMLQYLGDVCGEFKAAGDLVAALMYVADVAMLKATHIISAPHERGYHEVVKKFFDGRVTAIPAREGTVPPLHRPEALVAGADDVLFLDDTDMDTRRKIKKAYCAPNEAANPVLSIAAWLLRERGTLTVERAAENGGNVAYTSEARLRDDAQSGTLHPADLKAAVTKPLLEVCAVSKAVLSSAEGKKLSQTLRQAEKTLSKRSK

[7] = biological target: T4, Tyrosyl-tRNA synthetase, putative (Trypanosoma cruzi (strain CL Brener)); assay: Trypanosoma cruzi tyrosyl tRNA synthetase (TcYRS) SOP; assay type: functional; details: 30 µM
[8] = biological target: Chromo domain-containing protein 1 (Saccharomyces cerevisiae (strain ATCC 204508 / S288c) (Baker's yeast)) (UniProt P32657); assay: ScCHD-1 Enzyme Inhibition Assay; assay type: functional; details: 30 µM; further: in the data most compounds retested in dose-response had high values
Chain of Chromo domain-containing protein 1 (Saccharomyces cerevisiae (strain ATCC 204508 / S288c) (Baker's yeast)) (P32657 whole entry, the tested form may be a part): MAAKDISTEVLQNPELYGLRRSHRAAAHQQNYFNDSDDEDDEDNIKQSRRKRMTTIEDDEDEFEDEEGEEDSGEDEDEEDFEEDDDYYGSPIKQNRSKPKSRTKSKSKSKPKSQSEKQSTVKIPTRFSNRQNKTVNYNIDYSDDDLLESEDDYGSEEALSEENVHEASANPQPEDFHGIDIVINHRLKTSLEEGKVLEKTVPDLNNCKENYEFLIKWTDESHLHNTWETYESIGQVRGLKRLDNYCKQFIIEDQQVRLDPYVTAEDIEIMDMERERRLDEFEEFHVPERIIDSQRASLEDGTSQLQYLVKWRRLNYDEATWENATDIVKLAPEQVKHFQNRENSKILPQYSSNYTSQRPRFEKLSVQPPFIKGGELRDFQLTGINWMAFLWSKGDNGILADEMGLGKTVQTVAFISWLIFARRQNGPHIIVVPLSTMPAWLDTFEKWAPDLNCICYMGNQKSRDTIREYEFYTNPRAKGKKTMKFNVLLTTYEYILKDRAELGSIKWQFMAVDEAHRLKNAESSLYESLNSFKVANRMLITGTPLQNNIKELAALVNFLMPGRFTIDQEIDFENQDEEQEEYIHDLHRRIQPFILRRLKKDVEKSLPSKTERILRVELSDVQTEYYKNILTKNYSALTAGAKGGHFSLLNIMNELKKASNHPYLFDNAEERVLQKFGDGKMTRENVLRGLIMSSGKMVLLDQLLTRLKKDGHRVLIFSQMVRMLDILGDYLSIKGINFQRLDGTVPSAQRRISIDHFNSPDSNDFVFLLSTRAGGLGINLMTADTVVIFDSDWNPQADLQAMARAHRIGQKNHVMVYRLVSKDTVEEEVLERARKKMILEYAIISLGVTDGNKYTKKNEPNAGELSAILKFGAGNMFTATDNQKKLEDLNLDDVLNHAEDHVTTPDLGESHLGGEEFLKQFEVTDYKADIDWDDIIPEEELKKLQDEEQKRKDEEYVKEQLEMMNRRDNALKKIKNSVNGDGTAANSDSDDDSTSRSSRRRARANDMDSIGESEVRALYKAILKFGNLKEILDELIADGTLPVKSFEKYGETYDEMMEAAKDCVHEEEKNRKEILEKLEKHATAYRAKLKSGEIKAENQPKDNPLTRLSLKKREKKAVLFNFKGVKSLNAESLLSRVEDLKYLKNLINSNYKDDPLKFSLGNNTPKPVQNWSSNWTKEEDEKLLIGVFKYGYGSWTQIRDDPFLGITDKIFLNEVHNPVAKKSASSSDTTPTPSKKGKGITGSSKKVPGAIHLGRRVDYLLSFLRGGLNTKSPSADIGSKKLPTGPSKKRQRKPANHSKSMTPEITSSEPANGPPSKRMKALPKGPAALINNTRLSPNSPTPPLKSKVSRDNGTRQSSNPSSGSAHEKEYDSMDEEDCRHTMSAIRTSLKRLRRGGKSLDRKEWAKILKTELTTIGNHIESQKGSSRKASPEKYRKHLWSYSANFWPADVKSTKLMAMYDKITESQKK

Chain of Protein translocase subunit SecA (Escherichia coli (strain K12)) (P10408 whole entry): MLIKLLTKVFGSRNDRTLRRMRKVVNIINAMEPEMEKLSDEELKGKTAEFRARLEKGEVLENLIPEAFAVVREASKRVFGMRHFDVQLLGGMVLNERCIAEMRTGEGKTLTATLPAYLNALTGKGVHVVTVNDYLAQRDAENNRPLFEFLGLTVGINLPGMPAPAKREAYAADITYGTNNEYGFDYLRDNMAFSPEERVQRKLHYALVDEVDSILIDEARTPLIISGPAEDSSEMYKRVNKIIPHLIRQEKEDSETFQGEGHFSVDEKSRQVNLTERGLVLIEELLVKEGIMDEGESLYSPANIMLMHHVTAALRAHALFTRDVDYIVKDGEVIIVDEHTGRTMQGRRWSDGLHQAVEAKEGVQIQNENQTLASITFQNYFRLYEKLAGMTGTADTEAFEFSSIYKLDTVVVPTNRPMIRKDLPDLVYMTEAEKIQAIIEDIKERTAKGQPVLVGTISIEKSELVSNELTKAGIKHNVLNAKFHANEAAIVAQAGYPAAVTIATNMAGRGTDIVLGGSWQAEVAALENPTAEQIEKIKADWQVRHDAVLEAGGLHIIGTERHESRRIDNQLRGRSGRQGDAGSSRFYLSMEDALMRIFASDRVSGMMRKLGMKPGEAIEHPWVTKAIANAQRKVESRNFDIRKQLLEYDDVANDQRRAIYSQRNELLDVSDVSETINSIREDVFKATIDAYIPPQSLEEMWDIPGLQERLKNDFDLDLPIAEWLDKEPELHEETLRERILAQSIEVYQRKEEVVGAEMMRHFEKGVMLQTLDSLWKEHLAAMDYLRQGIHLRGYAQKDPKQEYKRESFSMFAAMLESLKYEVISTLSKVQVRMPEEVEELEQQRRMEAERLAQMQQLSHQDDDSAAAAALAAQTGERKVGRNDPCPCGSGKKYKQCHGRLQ

Compound | Percent Effect [1] | Percent Effect [2] | Percent Effect [3] | Percent Effect (Trypanosoma cruzi) | Percent Effect [4] | Percent Effect [5] | Percent Effect (Homo sapiens) | Percent Effect [6] | Percent Effect [7] | Percent Effect [8]
O=C(NCCN1CCCCC1)c1ccoc1 | -6.92% | 7.79% | -0.674% | -7.28% | -2.66% | 4.21% | 14.7% | -2.94% | 0% | -4.75%
CCc1nc(CN(C)C2CCN(CCS(C)(=O)=O)C2)no1 (stereo not given) | -1.27% | 18.7% | -4.89% | 0% | -1.77% | 16.9% | 4.92% | 5.79% | 17.9% | -5.25%
CCN1CCn2nc(CCC(=O)N3CCCC3)cc2C1 | -6.01% | 2.7% | 0.796% | -3.98% | 0.35% | 19% | 8.04% | 5.85% | 14.6% | -5.3%
CC(C)c1nc(C2CCCN2CC(=O)Nc2ccc(Cl)cn2)no1 (stereo not given) | -10.5% | 18.7% | 16.2% | 5.62% | -4.88% | 8.23% | 4.35% | 5.79% | 10.3% | -14.8%
CC(O)CNC(=O)NCc1cccnc1OC1CCCC1 (stereo not given) | -1.77% | 13.3% | -3.55% | -3.21% | 7.54% | 2.63% | 10.2% | 6.84% | 2.56% | -11.2%
CC(C)NC(=O)Nc1ccc(CNCc2cccc(OC(F)F)c2)cc1 | -3.77% | 10.4% | -3.29% | -2.98% | -10% | 24% | 25.1% | 4.9% | 7.06% | -10.9%
Cc1cncc(C2CCCN(C(=O)c3ccc(C)[nH]c3=O)C2)n1 (stereo not given) | -4.08% | 20% | 0.301% | 1.58% | -1.33% | 18.4% | -10.4% | 5.29% | 17.5% | -23.9%
Cc1cccnc1C(=O)N1CCCCC1c1[nH]ncc1S(C)(=O)=O (stereo not given) | -3.04% | 6.67% | 0.367% | -1.97% | 6.64% | 4.76% | 0.716% | 7.41% | 7.5% | -19.6%
O=C(Cn1cccnc1=O)NCCc1ccc2c(c1)OCCO2 | -2.08% | 16% | -6.16% | -5.22% | 1.77% | 18.9% | 9.16% | 1.58% | 7.69% | -8.6%
COC(=O)Cn1c(=O)nc2n1C(=O)N(c1ccc(Cl)cc1)C2 | -4.67% | 2.7% | 8.46% | -8.83% | -2.45% | 10.4% | -2.27% | 0.532% | 2.44% | -2.66%
CCn1ccnc1CN1CCN(CC(O)Cn2cccn2)CC1 (stereo not given) | -5.85% | 0% | -2.48% | -1.97% | -4.51% | 11% | 18.6% | -0.478% | 6.02% | 1.41%
Cc1noc(C(C)C)c1C(=O)NCCCOC(C)C | 0.204% | 2.6% | 15.3% | 0.373% | -2.25% | 6.67% | -3.84% | 0.98% | 9.41% | -6.89%

Reference: ChEMBL document CHEMBL3988442, “University of Dundee, Small-Polar-MMV Screening Library” (2021)
